Most compounds without a hit are left out; they make up all but 1.4% or so of the library.
Mtb MenB inh: M. tuberculosis MenB inhibitors, primary screen, biochemical, absorbance. 100,000 tested, 0.43% active. MenB enzyme assay, absorbance read-out. AID 540299, 2011. inhibition, % (test concentration not listed). 1,4-dihydroxy-2-naphthoyl-CoA synthase (Mycobacterium tuberculosis (strain ATCC 25618 / …; in the data active = inhibition above about 21%, passing the limit was not always enough
Mtb MbtI inh: MbtI salicylate synthase inhibitors, primary screen, biochemical, fluorescence intensity. purified MbtI enzyme, fluorescence intensity read-out. AID 493033, 2011. P9WFX0. 100,000 tested, 0.89% active. inhibition, % (concentration not given with the values); in the data active = inhibition mostly above about 56%, no sharp cut-off; inactive = mostly below about 77%
AID504770: growth inhibition of E. coli YBA685, primary screen, V. cholerae RctB inhibitors. E. coli YBA685 rctB-dependent plasmid, OD600 growth, 3 h; hits give low values. z-score (test concentration not listed). 130,000 tested, 0.27% active; in the data active = z-score below about -2, passing the limit was not always enough
Polio RdRp inh: poliovirus RdRp elongation inhibitors, primary screen, biochemical, fluorescence polarization, total intensity. Genome polyprotein (Poliovirus type 1 (strain Mahoney)), P03300. poliovirus polymerase elongation; hits give low values. % elongation, % (compound at 16.7 µg/mL). 150,000 tested, 0.66% active. AID 588519, 2011; in the data active = % elongation below about 90%
Target sequence (P03300 1749-2209 limits assumed): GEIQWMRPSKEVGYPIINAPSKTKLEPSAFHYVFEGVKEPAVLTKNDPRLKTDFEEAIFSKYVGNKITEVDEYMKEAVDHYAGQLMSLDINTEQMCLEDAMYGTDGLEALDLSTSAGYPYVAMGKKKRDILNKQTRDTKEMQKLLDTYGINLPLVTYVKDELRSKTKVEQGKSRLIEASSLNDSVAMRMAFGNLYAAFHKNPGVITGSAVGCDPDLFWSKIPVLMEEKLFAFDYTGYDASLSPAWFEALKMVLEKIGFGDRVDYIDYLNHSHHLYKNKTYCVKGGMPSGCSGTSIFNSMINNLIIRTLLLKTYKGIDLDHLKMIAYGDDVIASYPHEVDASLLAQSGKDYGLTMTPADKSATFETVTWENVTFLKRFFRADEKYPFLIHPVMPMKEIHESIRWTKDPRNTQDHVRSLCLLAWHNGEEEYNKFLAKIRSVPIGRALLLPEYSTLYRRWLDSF
The depositor's hits bear a star; x = no result given.

SMILES | Mtb MenB inh | Mtb MbtI inh | AID504770 | Polio RdRp inh
O=C1CCC/C(=N\NC(=S)NCCc2ccccc2)C1 | -35 | -5 | 0.05 | 113
C=CCN1C(=O)NC(=O)/C(=C/C=C/c2ccccc2)C1=O | -36 | 1 | -0.2 | 100
N#Cc1c2c(c(-c3ccccc3)[nH]c1=S)CCCC2 | -22 | 51* | 0.35 | 101
NC(=S)Cc1ccc(CC(N)=S)o1 | -23 | 82* | 0.15 | 95
COc1ccc(S(=O)(=O)N=S(C)(=O)c2ccc(C)cc2)cc1 (centres undefined) | x | x | -1.4 | x
O=c1c(Cl)c(Cl)cnn1-c1ccccc1 | x | -13 | -0.35 | x
CCc1c(C)sc(NC(=O)/C=C/c2cccs2)c1C(=O)OC | -42 | -18 | -1 | 100
CSc1c[nH]n(-c2ccccc2)c(=O)c1=O | -4 | 78* | -0.4 | 98
CCCCN(C)C(=O)C1CCN(Cc2ccc(OCC)cc2)CC1 | 3 | x | -0.15 | 45*
Oc1ccc(-c2csc3nc(-c4ccccc4)nn23)c(O)c1 | x | x | 2.2 | x
O=C(c1ccccc1)c1ccccc1NC(=O)c1ccccc1C(=O)O | x | x | x | 112
CCS(=O)c1ccccc1C(=O)NCc1ccc(C)cc1 (centres undefined) | -28 | 100* | -0.75 | 100
COC(=O)c1cc(=O)[nH]c(=S)[nH]1 | -29 | 88* | 0.8 | 81*
CCC(N)C12CC3CC(CC(C3)C1)C2 (centres undefined) | 0 | x | 0.95 | 86*
c1ccn2c(c1)nc1c2nc2ccccn21 | -18 | 77 | -0.55 | 101
CCOc1cc(C(C#N)N2CCOCC2)ccc1OC (centres undefined) | x | x | -0.8 | x
CCOc1ccc(C(=O)c2c(N)c(-c3nc(-c4ccc5c(c4)OCO5)cs3)c3ccccn23)cc1 | x | x | x | 105
COc1ccc(NC2CC(O)C(CO)O2)cc1 (centres undefined) | 0 | 5 | 1.9 | 102
Cc1cc2c(=O)n(CC(=O)O)cnc2s1 | -5 | -2 | -1 | 101
O=C(NCc1ccccc1)c1ccco1 | -18 | -18 | -1.4 | 103
Cc1cn(C2CC(O)C(CO)O2)c(=O)[nH]c1=O (centres undefined) | -26 | -16 | -0.35 | 106
O=C(/C=C/c1ccco1)/C=C/c1ccco1 | -44 | 26 | -0.85 | 80*
Cc1noc(C)c1CSc1ccccc1C(=O)NC(C)c1ccc(-n2ccnc2)cc1 (centres undefined) | 5 | 99* | -0.25 | 98
CCn1cc(C(=O)O)c(=O)c2cc(F)c(N3CCN(C(=S)NC)CC3)cc21 | -14 | x | -7.2* | 109
CC1(C)C=C(O)C(C2(O)C(=O)c3ccccc3C2=O)C(=O)C1 (centres undefined) | -28 | x | -1 | 19*
SMILES | Mtb MenB inh | Mtb MbtI inh | AID504770 | Polio RdRp inh
N#CC1=C(N)SC(N)=C(C#N)C1c1ccc(O)cc1 | -174 | 83* | -2.1 | 92
CC1CCCC(NS(=O)(=O)c2ccc3[nH]c4c(c3c2)CCCC4)C1C (centres undefined) | -6 | 4 | -0.15 | 103
Cc1ccc(-c2csc(Nc3ccc(C(=O)O)cc3)n2)c(C)c1 | -20 | x | 0.3 | 90*
O=C(O)COc1ncnc2ccccc12 | 27* | 10 | 0.8 | 104
CCOc1cc(C#N)c(-n2nnc3c(sc4nc(C)cc(C)c43)c2=O)cc1OCC | x | x | x | 78*
O=C(CSc1ccccn1)c1ccc(F)cc1 | -10 | 86* | 1.5 | 99
O=C1c2ccccc2C(=O)c2c1oc1c3c(ccc21)OCN(CCCn1ccnc1)C3 | -2 | 8 | -0.9 | 84*
CCn1cc2c(n1)-c1c(oc(C(=O)Nc3ccc(Cl)cc3)c1C)CC2 | 10 | 10 | 0.05 | 88*
COc1ccc(OC)c(CNC(=O)CSc2c3c(nc4cc(Cl)ccc24)CCCC3)c1 | x | x | x | 74*
COc1ccc(CCN2C(=O)C=CC2=O)cc1 | x | 93* | -0.25 | 102
CCOC(=O)c1cn(C2CC2)c2c(F)c(F)c(F)cc2c1=O | -12 | x | -0.15 | 100
COC(=O)c1c(NC(=O)COc2ccc(C(C)C)cc2)sc2c1CCCC2 | x | x | x | 104
Fc1ccccc1-c1nnc2ccc(C(F)(F)F)cn12 | 14 | x | 0.95 | 16*
Nc1nc(NCc2ccccc2OC(F)(F)F)n[nH]1 | x | x | -0.75 | x
C/C(=N\NC(N)=S)c1ccc(Cl)cc1 | -54 | 61* | 1.2 | x
COc1ccccc1N1CCN(C(=O)Nc2cn(CC(C)C)c(=O)c3ccccc23)CC1 | x | x | x | 104
Cc1ccc(OC(=O)c2cc(-c3ccc4c(c3)OCCO4)on2)cc1C | x | x | x | 103
Nn1c(-c2ccco2)n[nH]c1=S | -19 | 63 | 1.2 | 106
COC(=O)Cn1c(C(=O)OC)cc2c1ccn2-c1ccc(F)cc1 | 8 | 89 | 0.1 | 101
O=C(CN1c2ccccc2S(=O)(=O)c2ccccc21)Nc1cccnc1 | 4 | 5 | 1 | 100
COc1ccc(CN(C(=O)/C=C\C(=O)O)C2CC(=O)N(c3ccccc3)C2=O)cc1 (centres undefined) | 14 | 3 | -0.75 | 100
Nn1c(COc2ccccc2)n[nH]c1=S | -71 | 95* | -0.75 | 80*
CCc1c(C)nc(SCCOc2ccc(OC)cc2)[nH]c1=O | x | x | 0.35 | x
O=c1oc(C23CC4CC(CC(C4)C2)C3)ns1 | -27 | x | -0.45 | 73*
CSc1nc(C)c2cc(C)ccc2n1 | 17 | 116 | -0.45 | 99
SMILES | Mtb MenB inh | Mtb MbtI inh | AID504770 | Polio RdRp inh
N#CSc1ccc2nc(N)sc2c1 | 1 | 53* | -1.4 | 94
CCn1cc(C(=O)O)c(=O)c2cc(F)c(N3CCN(C(=O)c4ccccc4F)CC3)cc21 | -7 | 40 | -3.8* | 100
COC(=O)c1ccsc1N1C(=O)C=CC1=O | -25 | 94* | -0.05 | x
C/C(=N\NC(=O)C1CC1)c1ccc(C)cc1 | 0 | 10 | 0.1 | 106
CN(Cc1ccccc1)S(=O)(=O)c1cc2c3c(c1)CCC(=O)N3CCC2 | 3 | 16 | 0.6 | 100
CCOC(=O)Oc1cc2oc(=O)sc2cc1Cl | 6 | 22 | -0.15 | 98
Cc1[nH]nc2c1C1(C(=O)N2)C(C#N)=C(N)Oc2ccc(Br)cc21 (centres undefined) | -2 | -4 | 1.7 | 100
COc1cc2cc3c4c(cc(OC)c(OC)c4c2cc1OC)CCN3C | 1 | x | 0 | 18*
O=c1[nH]nc(SCCS(=O)(=O)c2ccc(F)cc2)n1C1Cc2ccccc2C1 | x | x | -0.15 | x
COc1ccccc1CC(=O)Nc1cccc(C)n1 | 40* | 1 | 0.25 | 100
CNc1ccc(O)cc1 | x | 101* | 1.1 | 59*
CC(C)n1cnnc1SCC(=O)NC(=O)c1ccc(Cl)cc1 | -14 | 11 | 0.25 | 102
CC(C)CSc1nnc2n(-c3ccccc3)c(=O)c3ccccc3n12 | 3 | 30 | 1.4 | 103
c1ccc(OCCSc2nc3ccccc3[nH]2)cc1 | -1 | -1 | 0.25 | 101
Cc1cc(C(=O)NN)nn1C | -1 | 0 | -0.2 | 104
O=C1N(Cc2ccccc2)C(c2ccccc2)C1(F)F (centres undefined) | x | -1 | 0.75 | 101
